Source: PubChem BioAssay
Entries with a potency or affinity are not part of this list. Activity calls are given as the source filed them.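 Rule for the calls, unless noted: active = a dose-response fit showing signal loss, with half-maximal concentration no higher than twice the top tested dose; inconclusive = flat fit between 30% and 70% signal loss, or poor fit; inactive = the rest.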

Assay: inducers of Cryptococcus neoformans cell lysis, dose response, AK release luminescence, cherry-picks (AID 687000;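 active = fitted dose curve reaches 40% lysis signal rise at or below the highest valid concentration tested for that sample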;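 note: luminescent detection of adenylate kinase leaking from lysed yeast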)
Conditions: C. neoformans lysis, adenylate kinase release luminescence, 4 h, 100% = twice the neutral-control signal; series mostly up to 15 µM
For O=C(C1CCOCC1)N1CC[C@@H]2[C@H]1c1cc(Br)ccc1N[C@@H]2CO, the outcome was “inactive”.
With CC(C)CC#Cc1ccc2c(c1)O[C@@H](CN(C)C(=O)C1CCC1)[C@@H](C)CN([C@H](C)CO)S2(=O)=O the outcome was “inactive”.
For Cc1noc(C)c1NC(=O)Nc1ccc2c(c1)C(=O)N(C)[C@@H]1CC[C@H](CC(=O)N[C@H]3CCN(Cc4ccccc4)C3)O[C@@H]1CO2, the outcome was “inactive”.
For C[C@@H]1CN([C@@H](C)CO)C(=O)Cc2cc(NC(=O)Nc3cccc4ccccc34)ccc2O[C@@H]1CN(C)S(=O)(=O)c1cccs1, the outcome was “inactive”.
In the case of Cc1ccccc1CN(C)C[C@H]1OCc2cn(nn2)CCCC(=O)N([C@@H](C)CO)C[C@H]1C, the outcome was “inactive”.
For C[C@@H]1CN([C@@H](C)CO)C(=O)c2c(c3ccccc3n2C)-c2ccccc2CO[C@@H]1CN(C)S(=O)(=O)c1ccc(Cl)cc1, the outcome was “inactive”.
With CO[C@H]1CN(C)C(=O)c2cc(NS(=O)(=O)CC(F)(F)F)ccc2OC[C@@H](C)N(Cc2cccnc2)C[C@@H]1C the outcome was “inactive”.
For O=S(=O)(c1ccc(F)cc1)N1C[C@@H]2[C@H](c3ccccc31)[C@@H](CO)N2Cc1ccccc1Cl, the outcome was “inactive”.
With CCCC#Cc1ccc2c(c1)O[C@H](CN(C)CCC)[C@H](C)CN([C@@H](C)CO)S2(=O)=O the outcome was “inactive”.
In the case of Cc1cccc(C)c1NC(=O)C(CCc1ccccc1)N1CCC(c2ccccc2)CC1 (stereo not drawn), the outcome was “inactive”.
In the case of C[C@@H]1CN([C@@H](C)CO)S(=O)(=O)c2ccc(C#CC3CC3)cc2O[C@H]1CN(C)CC1CCOCC1, the outcome was “inactive”.
With COc1ccc(N(CC(=O)NCCSCc2ccc(C)cc2)S(=O)(=O)c2ccccc2)cc1 the outcome was “inactive”.
In the case of COc1ccccc1CN1CC[C@H]2[C@H](CO)Nc3ccc(C#Cc4ccccc4)cc3[C@H]21, the outcome was “inactive”.
In the case of O=C(Nc1ccccc1)N1CCCCN2[C@H](CO)[C@@H](c3ccc(C#CC4CC4)cc3)[C@@H]2C1, the outcome was “inactive”.
In the case of C[C@@H]1CN([C@@H](C)CO)S(=O)(=O)c2ccc(-c3ccccc3)cc2O[C@H]1CN(C)C(=O)C1CCCCC1, the outcome was “inactive”.
In the case of C[C@@H]1CN([C@H](C)CO)S(=O)(=O)c2ccc(C#Cc3ccc(F)cc3)cc2O[C@H]1CN(C)C(=O)NC1CCCC1, the outcome was “inactive”.
With C[C@H]1CCCCO[C@H](CN(C)C(=O)Nc2ccc(F)cc2)[C@@H](C)CN([C@@H](C)CO)C(=O)c2cc(NS(=O)(=O)c3ccc(Cl)cc3)ccc2O1 the outcome was “inactive”.
In the case of COc1cccc(S(=O)(=O)N2C[C@@H](O)COC[C@H]3O[C@H](CC(=O)Nc4ccccc4)CC[C@@H]32)c1, the outcome was “inactive”.

Assay: HepG2 cell cytotoxicity, dose response, cytotoxicity control, cherry-picks, set 2 (AID 687002)
Conditions: HepG2 viability, ATP luminescence (CellTiter-Glo), 48 h; series mostly up to 26 µM
With COc1cc(C(=O)Oc2ccccc2N)cc(OC)c1OC the outcome was “inactive”.
For C[C@@H]1CN([C@@H](C)CO)C(=O)CCCn2nncc2CO[C@@H]1CN(C)Cc1cccc(C(F)(F)F)c1, the outcome was “inactive”.
With O=C(CN1CCOCC1)N1CC[C@@H]2[C@@H](CO)Nc3ccc(-c4ccccc4F)cc3[C@@H]21 the outcome was “inactive”.
In the case of COc1ccccc1C(=O)Nc1ccc2c(c1)OC[C@H](C)N(C(C)=O)C[C@H](C)[C@H](OC)CN(C)C2=O, the outcome was “inactive”.
With C[C@@H]1CN([C@@H](C)CO)C(=O)c2cc(NS(=O)(=O)c3ccc(F)cc3)ccc2O[C@@H](C)CCCCO[C@H]1CN(C)S(=O)(=O)c1ccc(F)cc1 the outcome was “inactive”.
For C[C@@H]1CN([C@H](C)CO)C(=O)c2cccc(NC(=O)Nc3ccccc3)c2O[C@@H]1CN(C)Cc1ccc(Cl)c(Cl)c1, the outcome was “inactive”.
With C[C@@H]1CN([C@H](C)CO)C(=O)c2c(c3ccccc3n2C)-c2ccccc2CO[C@H]1CN(C)S(=O)(=O)c1ccc(Cl)cc1 the outcome was “inactive”.
For C[C@@H](NC(=O)C[C@@H]1CC[C@H]2[C@@H](COC[C@@H](O)CN2Cc2cc(F)ccc2F)O1)c1ccccc1, the outcome was “inactive”.
With CNC(=O)C[C@H]1CC[C@H]2[C@@H](COc3ccc(NC(=O)Nc4cccc(C#N)c4)cc3C(=O)N2C)O1 the outcome was “inactive”.
In the case of CCCN1CCCC[C@H]1C(=O)Nc1c(C)cccc1C, the outcome was “inactive”.
For COc1cccc(S(=O)(=O)Nc2ccc3c(c2)OC[C@H](C)NC[C@@H](C)[C@H](OC)CN(C)C3=O)c1, the outcome was “inactive”.
With COc1ccccc1C(=O)Nc1ccc2c(c1)C(=O)N(C)C[C@H](OC)[C@@H](C)CN(CC1CC1)[C@@H](C)CO2 the outcome was “inactive”.
In the case of Cc1cccc(-c2ccc([C@@H]3[C@H]4CN(C(=O)c5ccc6c(c5)OCO6)CCCCN4[C@H]3CO)cc2)c1, the outcome was “inactive”.
In the case of N#Cc1ccc(-c2ccc3c(c2)[C@H]2[C@H](CCN2C(=O)Cc2ccccc2)[C@@H](CO)N3)cc1, the outcome was “inactive”.
For C[C@@H]1CCCCO[C@H](CN(C)Cc2ccc3c(c2)OCO3)[C@H](C)CN([C@H](C)CO)C(=O)c2cc(NC(=O)Nc3cccc4ccccc34)ccc2O1, the outcome was “inactive”.
In the case of CC(C)NC(=O)Nc1ccc2c(c1)C(=O)N([C@@H](C)CO)C[C@H](C)[C@@H](CN(C)Cc1ccc3c(c1)OCO3)OCCCC[C@@H](C)O2, the outcome was “inactive”.
With CC=Cc1ccc2n(c1=O)C[C@H]1[C@H](CO)[C@@H](C(=O)N3CCc4ccccc4C3)N(C(=O)C3CC3)[C@@H]21 (mixture of isomers) the outcome was “inactive”.
In the case of CNC(=O)CN(c1ccc(C)cc1)S(=O)(=O)c1ccccc1, the outcome was “inactive”.
In the case of C[C@H]1CN([C@@H](C)CO)C(=O)Cc2cc(NC(=O)CCCCCC(=O)Nc3ccccc3N)ccc2O[C@H]1CN(C)Cc1ccc2c(c1)OCO2, the outcome was “inactive”.
In the case of C[C@@H](NC(=O)C[C@@H]1CC[C@@H]2[C@H](COC[C@H](O)CN2Cc2cc(F)ccc2F)O1)c1ccccc1, the outcome was “inactive”.
In the case of CC(C)NC(=O)Nc1ccc2c(c1)CC(=O)N([C@H](C)CO)C[C@H](C)[C@H](CN(C)S(=O)(=O)c1ccc(Cl)cc1)O2, the outcome was “inactive”.
With C[C@H](CO)N1C[C@H](C)[C@H](CN(C)Cc2ccccc2)Oc2cc(C#Cc3ccccn3)ccc2S1(=O)=O the outcome was “inactive”.
For O=C(C1CCOCC1)N1CC[C@@H]2[C@H]1c1cc(Br)ccc1N[C@@H]2CO, the outcome was “inactive”.
For CC(C)CC#Cc1ccc2c(c1)O[C@@H](CN(C)C(=O)C1CCC1)[C@@H](C)CN([C@H](C)CO)S2(=O)=O, the outcome was “inactive”.
For Cc1noc(C)c1NC(=O)Nc1ccc2c(c1)C(=O)N(C)[C@@H]1CC[C@H](CC(=O)N[C@H]3CCN(Cc4ccccc4)C3)O[C@@H]1CO2, the outcome was “inactive”.
In the case of C[C@@H]1CN([C@@H](C)CO)C(=O)Cc2cc(NC(=O)Nc3cccc4ccccc34)ccc2O[C@@H]1CN(C)S(=O)(=O)c1cccs1, the outcome was “inactive”.
In the case of Cc1ccccc1CN(C)C[C@H]1OCc2cn(nn2)CCCC(=O)N([C@@H](C)CO)C[C@H]1C, the outcome was “inactive”.
For C[C@@H]1CN([C@@H](C)CO)C(=O)c2c(c3ccccc3n2C)-c2ccccc2CO[C@@H]1CN(C)S(=O)(=O)c1ccc(Cl)cc1, the outcome was “inactive”.
With CO[C@H]1CN(C)C(=O)c2cc(NS(=O)(=O)CC(F)(F)F)ccc2OC[C@@H](C)N(Cc2cccnc2)C[C@@H]1C the outcome was “inactive”.
In the case of O=S(=O)(c1ccc(F)cc1)N1C[C@@H]2[C@H](c3ccccc31)[C@@H](CO)N2Cc1ccccc1Cl, the outcome was “inactive”.
With CCCC#Cc1ccc2c(c1)O[C@H](CN(C)CCC)[C@H](C)CN([C@@H](C)CO)S2(=O)=O the outcome was “inactive”.
In the case of Cc1cccc(C)c1NC(=O)C(CCc1ccccc1)N1CCC(c2ccccc2)CC1 (stereo not drawn), the outcome was “inactive”.
With C[C@@H]1CN([C@@H](C)CO)S(=O)(=O)c2ccc(C#CC3CC3)cc2O[C@H]1CN(C)CC1CCOCC1 the outcome was “inactive”.
With COc1ccc(N(CC(=O)NCCSCc2ccc(C)cc2)S(=O)(=O)c2ccccc2)cc1 the outcome was “inactive”.
With COc1ccccc1CN1CC[C@H]2[C@H](CO)Nc3ccc(C#Cc4ccccc4)cc3[C@H]21 the outcome was “inactive”.
In the case of O=C(Nc1ccccc1)N1CCCCN2[C@H](CO)[C@@H](c3ccc(C#CC4CC4)cc3)[C@@H]2C1, the outcome was “inactive”.
With C[C@@H]1CN([C@@H](C)CO)S(=O)(=O)c2ccc(-c3ccccc3)cc2O[C@H]1CN(C)C(=O)C1CCCCC1 the outcome was “inactive”.
In the case of C[C@@H]1CN([C@H](C)CO)S(=O)(=O)c2ccc(C#Cc3ccc(F)cc3)cc2O[C@H]1CN(C)C(=O)NC1CCCC1, the outcome was “inactive”.
With C[C@H]1CCCCO[C@H](CN(C)C(=O)Nc2ccc(F)cc2)[C@@H](C)CN([C@@H](C)CO)C(=O)c2cc(NS(=O)(=O)c3ccc(Cl)cc3)ccc2O1 the outcome was “inactive”.
For COc1cccc(S(=O)(=O)N2C[C@@H](O)COC[C@H]3O[C@H](CC(=O)Nc4ccccc4)CC[C@@H]32)c1, the outcome was “inactive”.
